# Bioassay records as filed in PubChem BioAssay.
# Hits are enriched below; roughly 18% of the tested compounds scored in any of these assays.
# TDP1 cell noCPT = qHTS for Inhibitors of human tyrosyl-DNA phosphodiesterase 1 (TDP1): qHTS in cells in absence of CPT | DT40 Tdp1-/- hTDP1 cells, no CPT, ATP luminescence, 48 h | Potency, µM (highest dose often 46.2 µM), without a hit: top-dose activity change, negative = growth inhibition, most hits filed as inhibitors | hit rate 15% among 420,000 | AID 686978, 2013; also: potency is read from the fitted curve at half-maximal effect; nearly all actives have a fitted effect of over 55% in size
#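 A cellular qHTS used chicken DT40 cells lacking endogenous Tdp1 but carrying stably transfected human TDP1. Compounds were applied without camptothecin, and cell growth kinetics were judged by ATP-dependent luminescence after ≥48 hr.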
# CtBP-E1A inh = inhibitors of CtBP/E1A interaction | AlphaScreen GST-E1A/His-CtBP binding, 1536-well; active compounds read low | activity change, % (concentration not given with the values) | hit rate 0.49% among 340,000 | AID 651724; in the data active = activity change below about -65%; inconclusive = mostly about -30% to -63%
#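 AlphaScreen with 125 nM GST-E1A and 125 nM His-CtBP (5X stocks) in Tris pH 8.0, 300 mM NaCl, BSA, Tween 20, TCEP. Compounds preincubated 2 h at 37 deg C, then glutathione donor/nickel acceptor beads added for 1 h at 37 deg C in dark.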
# TDP1 block = TDP1 (human) enzyme inhibition. Q9NUW8. recombinant TDP1, AlphaScreen DNA substrate cleavage. Potency, µM (series often up to 130 µM), without a hit: at the top dose activity change, negative = inhibition, actives largely listed as inhibitors. hit rate 0.28% among 350,000. AID 485290; also: potency is read from the fitted curve at half-maximal effect; nearly all actives have a fitted effect of over 40% in size
# Target sequence (Q9NUW8 whole entry, looked up): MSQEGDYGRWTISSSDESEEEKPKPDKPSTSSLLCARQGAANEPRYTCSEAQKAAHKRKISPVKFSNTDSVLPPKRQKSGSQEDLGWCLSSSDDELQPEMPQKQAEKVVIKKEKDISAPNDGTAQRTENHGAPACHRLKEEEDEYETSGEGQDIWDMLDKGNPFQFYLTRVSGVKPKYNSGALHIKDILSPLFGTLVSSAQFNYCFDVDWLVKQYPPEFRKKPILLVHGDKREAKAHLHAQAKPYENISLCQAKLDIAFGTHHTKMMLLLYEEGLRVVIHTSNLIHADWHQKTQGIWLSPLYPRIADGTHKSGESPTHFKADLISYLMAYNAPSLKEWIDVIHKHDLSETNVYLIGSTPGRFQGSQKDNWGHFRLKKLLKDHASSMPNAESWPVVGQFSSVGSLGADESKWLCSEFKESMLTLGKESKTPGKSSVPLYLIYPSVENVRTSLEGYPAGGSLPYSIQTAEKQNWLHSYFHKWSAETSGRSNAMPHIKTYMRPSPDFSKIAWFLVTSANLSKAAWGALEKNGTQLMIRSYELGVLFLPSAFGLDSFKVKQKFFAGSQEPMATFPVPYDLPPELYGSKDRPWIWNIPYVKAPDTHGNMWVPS
#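 Enzyme-compound mixtures sat 15 min at room temperature, followed by a 5 min reaction with 15 nM final substrate and 10 min with AlphaScreen beads. Recombinant human Tdp1 was used at 1 nM final.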
# IL-1B inflam inh = inflammasome signaling inhibition, IL-1 beta readout. THP-1 LPS/ATP IL-1B secretion, AlphaLISA, 16 h; active compounds read low. activity change, % at 57.5 µM. hit rate 4.7% among 360,000. AID 743279; in the data active = activity change below about -50%; inconclusive = mostly about -30% to -49%
#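 THP-1 cells pretreated 1 hr with compounds (up to 57.5 uM final), then stimulated with LPS (250 ng/mL final) plus ATP (1.25 mM final); secreted IL-1B measured by AlphaLISA after 16 hr, decreased signal indicating inhibition.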
# Six1-Eya2 inh = blocks human Six1 binding to Eya2. Q15475+O00167. AlphaScreen GST-Six1/His-Eya2 binding, biochemical; active compounds read low. activity change, % (no concentration beside the values). hit rate 0.56% among 360,000. AID 651725; in the data active = activity change below about -65%; inconclusive = mostly about -30% to -63%
#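 Homogeneous AlphaScreen proximity assay pairing GST-Six1 with His-tagged Eya2 (added as 5X mix: 250 nM and 500 nM) in 50 mM Tris pH 8.0, 300 mM NaCl, 1 mM TCEP. Glutathione donor and nickel acceptor beads; 1 h, 37 °C, dark.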
# TDP1 cell CPT = DT40-hTDP1 cell growth loss with CPT | AID 686979 | hit rate 12% among 420,000 | Potency, µM (titrated, usually from 46.2 µM), inactives show at the top dose activity change, negative = growth inhibition, actives largely listed as inhibitors | chicken DT40 Tdp1-/-;hTDP1 cells + 20 nM CPT, ATP luminescence, 48 h; also: potency is read from the fitted curve at half-maximal effect; nearly all actives have a fitted effect of over 55% in size
#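 Chicken DT40 Tdp1-/- cells complemented with human TDP1, 400 cells/well, exposed to compounds plus 20 nM camptothecin for at least 48 h at 37 C; viability read as ATP content by CellTiter-Glo luminescence.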
# Numbers without * were called inactive; ? = inconclusive; . = not tested or not shown; [ ] = another dose, or the depositor's remark. Unless noted, calls follow the shape of the dose curve; as a rule, active = well fitted curve in the direction sought with a large enough effect; inconclusive = small, poorly fitted or top-dose-only effect, or another doubt; inactive = no such curve, though single readings can be large; an effect the other way counts as inactive or inconclusive. % is scaled to controls: 0 for no effect and ±100 for the full control effect.
SMILES,TDP1 cell noCPT,CtBP-E1A inh,TDP1 block,IL-1B inflam inh,Six1-Eya2 inh,TDP1 cell CPT
CCN(CC(=O)NCc1ccc(Cl)cc1)C(=O)COc1ccc(C)cc1C,?,0.0,7.1%,2.1,0.0,?
O=C(COc1ccccc1)Nc1ccccc1F,-10.7%,13.2,.,-0.6,4.2,25.4%
CC(/C=C1\SC(=S)N(CC(=O)N2CCN(c3ccccc3)CC2)C1=O)=C\c1ccccc1,20.6µM*,-9.7,5.8%,-4.9,-13.0,20.6µM*
O=C(Nc1ccccc1Cl)c1ccc(-n2cccn2)c([N+](=O)[O-])c1,-15.5%,0.0,8.2%,-83.2*,13.6,1.7%
C/C(=N/Nc1ccc(C(=O)O)cc1)c1ccc(O)c(O)c1O,14.6µM*,-21.1,?,4.7,?,14.6µM*
CCN(CC)CCOC(=O)c1ccc(Cl)cc1Cl,6.7%,7.1,-7.6%,10.9,-2.0,0.6%
COc1ccccc1N1CCN(C(=O)/C=C/c2ccc(C)cc2)CC1,13µM*,-4.4,5.5%,7.8,-8.4,?
Cc1ccc(-c2c[nH]c(=S)n2-c2ccccc2)cc1,-20.4%,-21.5,8.8%,2.9,-14.4,?
COc1ccc(S(=O)(=O)Nc2cccc3c2O[C@H](CN(C)Cc2ccc(Cl)c(Cl)c2)[C@@H](C)CN([C@H](C)CO)C3=O)cc1,18.4µM*,-7.4,0.7%,-56.3*,-8.3,20.6µM*
S=C(N/N=C/c1ccccc1Cl)Nc1ccccc1,?,-0.3,6.7%,12.0,11.1,16.4µM*
S=C1CSc2ccccc2N1,?,-16.5,7.5%,2.2,-21.4,-1.4%
Cn1c(=O)c2sccc2n2c(CCC(=O)N3CCN(c4cccc(Cl)c4)CC3)nnc12,5.8µM*,.,0.0%,.,.,?
O=C1C=CC(=O)N1CCCCCCCCCCN1C(=O)C=CC1=O,1.3µM*,-6.4,.,-86.6*,-12.0,0.581µM*
COc1ccccc1N1CCN(S(=O)(=O)CCNC(=O)Cc2ccc(Cl)cc2)CC1,23.1µM*,.,4.1%,.,.,?
CCOC(=O)C1=C(N)Oc2ccc3ccccc3c2C1c1ccc(O)cc1 (stereo not given),?,4.2,9.9%,-11.5,-1.4,?
C/C(=N\NC(=O)c1ccc(Cl)cc1)c1cccnc1,6.3%,0.7,.,-14.5,-5.1,-2.9%
COc1ccc(CCNC(=O)COc2cc(O)c3c(c2)OC(C)(C)CC3=O)cc1OC,18.4µM*,0.1,.,-4.6,-1.3,?
COc1cccc(C(=O)/C=C/Nc2ccc(S(=O)(=O)Nc3nc(C)cc(C)n3)cc2)c1,-32.8%,-19.4,11.0%,17.2,-1.2,-19.0%
CCOC(=O)c1c(NC(=O)COc2ccccc2)sc(C(C)=O)c1C,.,.,0.9%,.,.,.
O=C(COc1ccccc1Cl)NCCNC(=O)c1ccncc1,-19.9%,-13.9,.,-0.2,-11.1,-0.2%
CCOC(=O)C1=C(CN2CCCCCC2)NC(=O)NC1c1ccc2c(c1)OCO2 (stereo not given),?,0.9,-3.8%,0.0,-4.1,-25.0%
O=C(N/N=C/c1ccccn1)c1cc(C2CC2)nc2ccccc12,?,?,7.8%,-102.1*,?,23.1µM*
Cc1nc(-c2ccc(F)cc2)sc1CCNC(=O)Cc1ccc(F)cc1,?,.,4.1%,.,.,?
O=C(Nc1cccnc1)C1Cc2c(-c3cccc(F)c3)ccnc2O1 (stereo not given),?,2.4,.,-14.5,-7.3,?
O=S(=O)(c1cccs1)N1CCN(c2ccc(Cl)cc2)CC1,-23.2%,4.0,-2.4%,-11.1,2.7,6.3%
SMILES,TDP1 cell noCPT,CtBP-E1A inh,TDP1 block,IL-1B inflam inh,Six1-Eya2 inh,TDP1 cell CPT
CCc1oc(C(=O)OC)cc1CSC(=N)N,?,1.5,2.4%,-86.6*,-2.0,?
CN(C)c1ccc(-c2ccnc3c2CC(C)(C(=O)Nc2cccc(OC(F)(F)F)c2)O3)cc1 (stereo not given),-20.0%,-30.0,.,18.4,-23.8,-19.2%
O=C(COc1ccccc1)Nc1c2c(nn1-c1ccc(F)cc1)CS(=O)C2 (stereo not given),-1.4%,1.7,.,13.0,3.5,8.3%
CSc1ccc(C(=O)Nc2ccc(-c3nc4ccccc4s3)c(O)c2)cc1,?,.,6.6%,.,.,?
CCSc1nc2sc3c(c2c(=O)n1CC)CC(C)(C)OC3,?,-0.1,2.9%,-0.6,3.0,?
COc1ccc(OC)c(CN2CCN(Cc3cc(=O)oc4cc(O)ccc34)CC2)c1,?,-5.6,.,26.6,-12.2,-18.1%
c1ccc(CSc2nnc(-c3cccs3)n2Cc2ccco2)cc1,?,-5.8,0.0%,-66.6*,-2.6,?
COc1ccc(-c2cc3nc(-c4ccccc4)cc(N4CCN(C(=O)c5ccsc5)CC4)n3n2)cc1,5.17µM*,0.0,.,-18.9,2.3,7.31µM*
CCOC(=O)C1CCN(C(=O)C2(NC(=O)Nc3ccc(F)cc3F)CCCCC2)CC1,-9.1%,16.8,0.7%,-127.8*,9.0,5.4%
NNC(=O)c1ccc(-c2cccc([N+](=O)[O-])c2)o1,-9.6%,-19.3,-2.7%,-25.0,-4.7,?
CCOc1ccc(NC(=O)CN(C)C(=O)c2ccccc2Cc2ccccc2)cc1OCC,9.2µM*,-4.7,3.1%,1.3,-9.2,14.6µM*
Cc1csc2ncnc(NC3CCN(Cc4ccccc4)CC3)c12,0.651µM*,0.0,5.7%,?,16.5,1.03µM*
Cc1nn(C)c(Cl)c1CN1CCCC(C(=O)Nc2cccc(-n3cccn3)c2)C1 (stereo not given),?,-2.2,0.4%,-8.6,-9.9,11.6µM*
O=C1CC(c2ccccc2)CC2=C1C1(CCCCC1)N=C(Nc1nc3ccccc3o1)N2 (stereo not given),.,.,0.5%,.,.,.
COc1ccc(C(=O)c2nccc3cc(OC)c(OC)cc23)cc1OC,?,-6.9,0.2%,65.9,8.5,?
COc1ccc(/C=N/n2c(N)nc(-c3ccccc3)c2-c2ccccc2)cc1,16.4µM*,-15.3,9.8%,?,0.0,25.9µM*
CCOc1ccc2nc(SC3CC(=O)N(c4ccc(OC)cc4)C3=O)sc2c1 (stereo not given),4.61µM*,1.3,5.9%,-4.5,-1.1,2.91µM*
O=C(NC1CCCCC1)N1CCN(c2nc(-c3ccccc3)cs2)CC1,25.9µM*,-2.4,-2.8%,-64.3*,-21.9,?
